{"source": "PubChem BioAssay AID1847", "about": "(The Scripps Research Institute Molecular Screening Center, 2009)", "note": "In all, about 2,300 compounds went through this assay and about 1,100 (48%) were called active. So high a share suggests a set chosen from earlier hits. Only a sample is shown. Values without a mark were called inactive.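 Rule for the calls: active = inhibition above the mean inhibition of all tested sample wells plus 3 SD (cut at about 10% in these data); inactive = the rest.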"}
{"target": "Luciferin 4-monooxygenase (Photinus pyralis) (UniProt P08659)", "sequence (P08659 whole entry, looked up)": "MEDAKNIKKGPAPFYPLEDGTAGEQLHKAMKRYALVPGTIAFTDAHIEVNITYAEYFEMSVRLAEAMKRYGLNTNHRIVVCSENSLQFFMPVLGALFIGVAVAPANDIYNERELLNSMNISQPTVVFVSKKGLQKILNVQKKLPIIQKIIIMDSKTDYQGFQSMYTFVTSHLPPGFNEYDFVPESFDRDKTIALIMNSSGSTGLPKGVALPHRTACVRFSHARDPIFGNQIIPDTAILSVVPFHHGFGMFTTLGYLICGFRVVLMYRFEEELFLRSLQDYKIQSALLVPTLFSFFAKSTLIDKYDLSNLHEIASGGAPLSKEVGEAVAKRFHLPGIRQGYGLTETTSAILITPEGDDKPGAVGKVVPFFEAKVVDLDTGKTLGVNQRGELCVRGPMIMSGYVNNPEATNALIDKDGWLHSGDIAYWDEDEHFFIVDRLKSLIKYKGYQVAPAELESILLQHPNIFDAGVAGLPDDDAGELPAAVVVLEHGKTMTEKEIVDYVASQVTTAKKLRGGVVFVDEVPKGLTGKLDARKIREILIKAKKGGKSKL", "experiment": "native FLuc enzyme inhibition – biochemical, luminescence, triplicate, artefact control for HSP90 inhibitor project, confirmation (AID 1847);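 note: 0% = DMSO with luciferase and 100% = wells lacking luciferase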", "details": "purified native firefly luciferase, at 5.9 µM, stronger effect = higher value"}
{"smiles": "COc1cccc(-c2nc3ccc(N4CCN(C)CC4)cc3[nH]2)c1", "inhibition": "38.9% (active)"}
{"smiles": "O=c1c2ccccc2nc(/C=C/c2ccco2)n1-c1ccccc1O", "inhibition": "4.47%"}
